# Assay results as given in PubChem BioAssay (NCI).
# This is part of a sample that, as a whole, favours compounds with a hit. Of some 83,000 tested, about 20% had one in any assay.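 Cell lines were cultured in 96-well plates, exposed to a single compound concentration, and assessed for percent growth 48 hours later.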 Unmarked numbers belong to inactive results. Active and inactive are the calls of the source.
# System: NCI-H322M lung
# Test: NCI-60 one-dose screen, 48 h (100 = growth as untreated, 0 = no growth, -100 = all killed)
# Settings: 10 µM unless noted
# Method: Growth inhibition of the NCI-H322M human Non-Small Cell Lung tumor cell line is measured as a screen for anti-cancer activity. Cells are grown in 96 well plates and exposed to the test compound for 48 hours. Compounds are tested at a single concentration, which is 10^-5 M for most compounds. The reported endpoint is percent growth (GI% or GIPRCNT), where numbers from 0 - 100% represent growth inhibition, and numbers from -100% - 0 represent cell death. For example, a value of 40 represents 60% growth inhibition. A value of 0 means no net growth occurred over the course of the experiment. A value of -40 indicates 40% of cells at the beginning of the experiment died by the end of the experiment. A value of -100 means all cells are dead at the end of the experiment.
# NCI-60 Human Tumor Cell Lines Screen was performed using the standard one-dose NCI protocol, which is described in more detail at https://dtp.cancer.gov/discovery_development/nci-60/default.htm.
# Compounds with GIPRCNT values below 10 were considered active. Activity score was based on GIPRCNT using the following formula: […]
# Score is 0 for GIPRCNT values of 100 or above, 50 for GIPRCNT values of 0, and 100 for GIPRCNT values of -100.
row,Compound,growth
1,NC(CSC(c1ccccc1)(c1ccccc1)c1ccc(Cl)cc1)C(=O)O (stereo not given),36.5%
2,Cc1cc(N2CCOCC2)nc(NCc2cc(Nc3ccnc4cc(Cl)ccc34)ccc2F)n1,-27.6% (active)
3,Brc1ccc(-c2csc(Nc3ccccn3)n2)cc1,95.2%
4,C=C1C(=O)O[C@H]2[C@H]1CC/C(COC(=O)c1cc3cc(OC)ccc3[nH]1)=C\CC[C@@]1(C)O[C@@H]21,-50.8% (active)
5,CC(=O)O[C@H]1CC[C@]2(C)[C@H]3CC=C4[C@@H]5CC(C)(C)CC[C@]5(C(=O)NCCNCCNCCN)CC[C@@]4(C)[C@]3(C)CC[C@H]2C1(C)C,95.2%
6,Cc1ccc(NC(=O)C2CCC(CN3CCN(C)CC3)CC2)cc1Nc1nccc(-c2cccnc2)n1 (stereo not given),95.9%
7,COc1ccc(C2CC(c3ccc(Cl)cc3)=NN2/C=C2\SC(=S)N(NC(=O)Cc3ccccc3Nc3c(Cl)cccc3Cl)C2=O)cc1 (stereo not given),85%
8,O=C1C=CC(=O)N1c1ccc2c(c1)Cc1cc(F)ccc1-2,93%
9,CCCCCCN(CCCCCC)CCC(O)c1ccc2ccccc2c1 (stereo not given),80.9%
10,CC1=NN(c2nc(-c3ccc(Cl)cc3)c(C#N)c(N3CCOCC3)n2)C(=O)C1,101%
11,COc1ccc(/C=C/C(=O)c2cc(O)ccc2O)cc1,111%
12,Cc1ccc(NC(=O)/C=C/c2ccccc2)c(C(N)=O)c1,63.1%
13,Cc1ccc(C2Oc3ccccc3C3CC(c4cccs4)=NN32)cc1 (stereo not given),91.5%
14,O=C(/C=C/c1ccccc1)c1ccc(O)c(CN2CCN(c3cc4c(cc3F)c(=O)c(C(=O)O)cn4C3CC3)CC2)c1,22.7%
15,CN1C(=O)C2(SCC(C(=O)NCc3ccccc3)N2C(=O)C2CCCCC2)c2ccccc21 (stereo not given),77.1%
16,COc1ccc(SC2c3ccc(C)cc3Oc3nc(N)c(C#N)c(N)c32)cc1 (stereo not given),5.34% (active)
17,CN(CCCCCl)P(=O)(OCc1ccc([N+](=O)[O-])o1)C(F)(F)c1ccc(CC(=O)NC[C@@H](O)/C=C\[C@@H](O)[C@H](CO)Cc2ccccc2)cc1 (stereo not given in full),96.6%
18,O=C(CN(C(=O)Cn1c(=O)n2nnnc2c2ccccc21)c1ccccc1C(F)(F)F)Nc1ccc(C(F)(F)F)cc1,107%
19,NC(=O)c1cc(Cl)ccc1NC(=O)/C=C/c1ccccc1,45.1%
20,C=C1C(=O)O[C@H]2[C@H]1CC/C(C=Nc1ccc(C(F)(F)F)cc1N)=C\CC[C@@]1(C)O[C@@H]21,54%

row,Compound,growth
1,O=C(C(=O)c1ccc2c(c1)OCO2)c1ccc2c(c1)OCO2,122%
2,COc1cc2c(cc1-c1c(C)noc1C)ncc1nc(C3CCOCC3)n([C@H](C)COC(F)F)c12,41.2%
3,Oc1ccccc1-c1nnc(CNc2ccc(Cl)cc2)o1,32%
4,COc1ccc2nc(NC(=O)CSc3nnc4n3S(=O)(=O)c3ccccc3N4c3ccccc3)sc2c1,91.2%
5,COC(=O)c1ccc(NC(=O)c2ccc(-c3cccc([N+](=O)[O-])c3)o2)cc1,94.3%
6,O=C1C=C(OCC=C(Cl)Cl)C(=O)c2ccccc21,101%
7,CC1=C[C@H]2c3c(c(O)c(O)c4oc5ccccc5c(=O)c34)[C@H](c3cc(O)c(O)c4oc5ccccc5c(=O)c34)[C@H]2C(C)(C)C1,18.7%
8,Nc1ccc(-c2cc3c(NCc4ccccc4)ncnc3s2)cc1,60.7%
9,CCC#CC[C@H](O)C/C=C1/C(=O)C=C[C@@H]1C/C=C\CCCC(=O)OC,48.1%
10,Cc1nn(-c2cc(=O)[nH]c3ccc(Cl)cc23)c(N)c1C#N,98.2%
11,COc1ccc(-n2nc(C)c3c(Nc4ccc(NC(=O)Nc5cccc(C(F)(F)F)c5)cc4)ncnc32)cc1,5.43% (active)
12,CCN1CCN(c2nc(NCCCNc3ccnc4cc(Cl)ccc34)c3ccccc3n2)CC1,45.4%
13,COc1ccc(-c2nc3ccc(-c4nc5ccc(N6CCN(C)CC6)cc5[nH]4)cc3[nH]2)cc1OC,96.5%
14,Nc1ccc(S(=O)(=O)O)c2ccc(N=Nc3ccc(N=Nc4ccc(S(=O)(=O)O)cc4)c4ccccc34)c(O)c12,94.7%
15,O=C(N(c1ccccc1)c1ccccc1)n1ccc2nc(Cl)nc(Cl)c21,67.9%
16,CN1CCN=C1c1ccc(NC(=O)c2ccc(C(=O)Nc3ccc(C4=NCCN4C)cc3)cc2)cc1,92.2%
17,COc1cc(-c2nn(-c3ccc(C)cc3)cc2C(=O)O)ccc1O,96.7%
18,Cc1nn(-c2ccc(F)cc2)c2ncnc(Oc3ccc(NC(=O)Nc4ccc(Cl)c(C(F)(F)F)c4)cc3)c12,100%
19,C=CC(=O)Nc1cccc(-c2nc(SC)nc(NCc3ccccc3)c2C#N)c1,73.8%
20,O=C1/C(=C/c2ccc3c(c2)OCO3)SC(=S)N1CCc1ccc(O)cc1,97.3%
